About 2,000 (36%) of roughly 5,500 compounds were called active. About 18% were inconclusive and are not listed. No stated cut-off is given here; in the data, active means normalized growth mostly below about 0.91 (no sharp cut-off); inconclusive means no clear call, values can overlap the other calls; inactive means mostly above about 0.92. This is one part of the list.
Assay: chemical genetic growth profiling, strain panel (AID 1159580);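 further: tested at 20 µM; growth read once vehicle control cultures reached saturation at 30 °C; 1 = growth at the plate median or of vehicle wells; lower values mean less growth of the strain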
Conditions: S. cerevisiae deletion strains, growth OD
[1] = locus YAL013W, strain DEP1, hits give low values
[2] = locus YBR229C, strain ROT2, hits give low values
[3] = locus YCL061C, strain MRC1, hits give low values
[4] = locus YDL101C, strain DUN1, hits give low values
[5] = locus YDR150W, strain NUM1, hits give low values
[6] = locus YEL061C, strain CIN8, hits give low values
[7] = locus YGR078C, strain PAC10, hits give low values
[8] = locus YGR229C, strain SMI1, hits give low values
[9] = locus YHR030C, strain SLT2, hits give low values
[10] = locus YHR087W, strain rtc3, hits give low values
[11] = locus YJR043C, strain POL32, hits give low values
[12] = locus YJR075W, strain HOC1, hits give low values
[13] = locus YLR039C, strain RIC1, hits give low values
[14] = locus YLR058C, strain SHM2 (second series), hits give low values
[15] = locus YLR085C, strain ARP6, hits give low values
[16] = locus YLR262C, strain YPT6, hits give low values
[17] = locus YML094W, strain GIM5, hits give low values
[18] = locus YMR219W, strain ESC1, hits give low values
[19] = locus YMR263W, strain SAP30, hits give low values
[20] = locus YNL153C, strain GIM3, hits give low values
[21] = locus YNL298W, strain CLA4 (second series), hits give low values
[22] = locus YNL322C, strain KRE1, hits give low values
[23] = locus YNR030W, strain Alg12, hits give low values
[24] = locus YOL006C, strain TOP1, hits give low values
[25] = locus YPL055C, strain LGE1, hits give low values
[26] = locus YPL241C, strain CIN2, hits give low values
[27] = locus YPR135W, strain CTF4, hits give low values

Measured: normalized growth

COC(=O)c1ccc(C#Cc2ccccc2)o1
inactive: [5] 0.834 | [8] 0.961 | [14] 0.992 | locus YNL128W, strain TEP1, hits give low values 0.927 | [22] 0.972
active: [1] 0.9 | [2] 0.884 | [3] 0.771 | [4] 0.846 | locus YDL134C, strain PPH21, hits give low values 0.589 | [6] 0.713 | [7] 0.89 | [9] 0.323 | [10] 0.902 | locus YJL187C, strain SWE1, hits give low values 0.913 | [11] 0.822 | [12] 0.875 | locus YKL190W, strain CNB1, hits give low values 0.731 | [13] 0.55 | [15] 0.325 | [16] 0.584 | [17] 0.787 | [18] 0.88 | [19] 0.904 | [20] 0.815 | [21] 0.654 | [23] 0.793 | [24] 0.349 | [25] 0.767 | [26] 0.678 | [27] 0.457

COC(=O)c1ccc(S(=O)(=O)NCc2ccccc2)n1C
inactive: [1] 1.01 | [2] 1.03 | [3] 1.02 | [4] 1.02 | [5] 1.03 | [6] 1.06 | [7] 1.02 | [8] 1.02 | [9] 1.09 | [10] 0.995 | [11] 1.06 | [12] 1.05 | [13] 1.02 | [14] 1.03 | [15] 1.04 | [16] 1.08 | [17] 1.01 | [18] 1.01 | [19] 1.01 | locus YMR307W, strain GAS1, hits give low values 1.1 | [20] 1.05 | [21] 1.03 | [22] 1.01 | [23] 1.04 | [24] 1.07 | [25] 0.991 | [26] 1.01 | [27] 1.15

CN(C)/C=C/C(=O)c1ccc(C#Cc2ccccc2)cc1
inactive: locus YAR019C, strain CDC15, hits give low values 0.982 | locus YBL105C, strain PKC1, hits give low values 0.986 | locus YBR135W, strain CKS1, hits give low values 0.967 | locus YBR136W, strain MEC1, hits give low values 0.984 | locus YBR160W, strain CDC28, hits give low values 0.97 | locus YDL017W, strain CDC7, hits give low values 0.977 | locus YDL028C, strain MPS1, hits give low values 0.98 | [4] 0.982 | locus YDL108W, strain KIN28, hits give low values 0.986 | locus YDL132W, strain cdc53, hits give low values 0.968 | locus YDL214C, strain PRR2, hits give low values 0.987 | locus YDR052C, strain DBF4, hits give low values 0.974 | locus YDR054C, strain cdc34, hits give low values 0.975 | locus YDR226W, strain ADK1, hits give low values 0.972 | locus YDR477W, strain SNF1, hits give low values 0.958 | locus YER123W, strain YCK3, hits give low values 0.955 | locus YER133W, strain GLC7, hits give low values 0.981 | locus YFL009W, strain cdc4, hits give low values 0.965 | locus YFL029C, strain CAK1, hits give low values 0.976 | locus YFR003C, strain YPI1, hits give low values 0.993 | locus YFR019W, strain FAB1, hits give low values 0.981 | locus YFR028C, strain CDC14, hits give low values 0.98 | locus YGR040W, strain KSS1, hits give low values 0.967 | locus YGR052W, strain FMP48, hits give low values 1.08 | locus YGR092W, strain DBF2, hits give low values 1.01 | [9] 0.874 | locus YHR079C, strain IRE1, hits give low values 0.99 | locus YHR082C, strain KSP1, hits give low values 1.05 | locus YHR205W, strain SCH9, hits give low values 0.987 | locus YIL147C, strain SLN1, hits give low values 0.982 | locus YJL095W, strain BCK1, hits give low values 0.935 | locus YJL128C, strain PBS2, hits give low values 0.953 | locus YJL157C, strain FAR1, hits give low values 0.989 | locus YJR016C, strain ILV3, hits give low values 0.974 | locus YJR066W, strain TOR1 (second series), hits give low values 0.934 | locus YJR066W, strain TOR1, hits give low values 0.94 | locus YKL048C, strain ELM1, hits give low values 0.979 | locus YKL067W, strain YNK1, hits give low values 0.974 | locus YKL101W, strain HSL1, hits give low values 0.986 | locus YKL193C, strain SDS22, hits give low values 0.976 | locus YKL203C, strain TOR2, hits give low values 1 | locus YLR113W, strain HOG1, hits give low values 0.972 | locus YLR133W, strain CKI1, hits give low values 0.987 | locus YLR403W, strain SFP1, hits give low values 0.97 | locus YML070W, strain DAK1, hits give low values 0.967 | locus YMR001C, strain CDC5, hits give low values 0.984 | locus YMR205C, strain PFK2 (second series), hits give low values 0.994 | locus YMR277W, strain FCP1, hits give low values 0.973 | locus YNL006W, strain LST8, hits give low values 0.962 | locus YNL020C, strain ARK1, hits give low values 0.992 | locus YNL161W, strain CBK1, hits give low values 0.965 | locus YNL183C, strain NPR1, hits give low values 0.939 | locus YNL207W, strain RIO2, hits give low values 0.985 | locus YNL222W, strain SSU72, hits give low values 0.972 | locus YNL307C, strain MCK1 (second series), hits give low values 0.994 | locus YOL078W, strain AVO1, hits give low values 0.98 | locus YOL136C, strain PFK27, hits give low values 0.976 | locus YOR061W, strain CKA2, hits give low values 0.979 | locus YOR119C, strain RIO1, hits give low values 1.04 | locus YOR231W, strain MKK1, hits give low values 0.931 | locus YOR329C, strain SCD5, hits give low values 0.98 | locus YPL031C, strain PHO85, hits give low values 0.968 | locus YPL153C, strain RAD53, hits give low values 0.939 | locus YPL204W, strain HRR25, hits give low values 0.94 | locus YPL209C, strain IPL1, hits give low values 0.981 | locus YPL256C, strain CLN2, hits give low values 0.98 | locus YPR025C, strain CCL1, hits give low values 0.977 | locus YPR106W, strain ISR1, hits give low values 0.985 | locus YPR111W, strain DBF20, hits give low values 0.97 | strain NNK1, hits give low values 0.982 | strain TSCII, hits give low values 0.969
